Inconclusive results are not listed. Active and inactive are the calls of the source. Calls follow the shape of the dose curve; as a rule, active = well fitted curve in either direction with a large enough effect (not every such curve was filed as active); inconclusive = small, poorly fitted or top-dose-only effect, or another doubt; inactive = flat fitted curve, though single readings scatter.
Experiment: AP1 Signaling Pathway (AID 357);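 also: ME-180 reporter cells stimulated with EGF at its EC50 level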
Conditions: ME-180 (cervical carcinoma) AP-1-bla reporter, EGF-induced, beta-lactamase ratio, 5 h; at 17.2 µM (top of the series) unless noted
Summary of the method: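 Titration-series screen for positive or negative modulators of EC50 EGF-induced signaling in ME-180 cells carrying an AP-1-driven beta-lactamase reporter. After 5 hours at 37 degrees Celsius, CCF4 460nm/530nm emission ratio gave %Activity; AC50 values derived.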
% is scaled to controls: 0 for no effect and ±100 for the full control effect.

Activity change, negative = inhibition, inactive:
Cn1cc(Cl)nc1C(O)c1ccccc1 (stereo not given) 2.37%, CC(C)Cc1[nH]c(=O)c(C#N)c2c1COC(C)(C)C2 9.17%, Cc1ccc(NC(=O)c2cc(N3CCOCC3)nc3ccccc23)cc1 -15.5%, CCOC(=O)C(OC(=O)c1sc(=S)n(C)c1C)C(C)=O (stereo not given) 18%, CC(C)N1CCc2c(sc(N)c2C#N)C1 5.12%, O=c1[nH]nc2n1CCCCC2 13.2%, CCOc1ccc(N=C2C(=O)N(CN3CCOCC3)c3ccccc32)cc1 2.27%, Cn1ncc(N=Cc2c(O)ccc3ccccc23)c1C(=O)N1CCOCC1 1.1%, CC1(C)Cc2c(c(-c3ccccc3Cl)[nH]c(=O)c2C#N)CO1 13%, CC1CC(C(F)(F)F)n2ncnc2N1 (stereo not given) 5.99%, Cc1nc2c(=O)n(C)c(=O)[nH]c2n1Cc1ccccc1 10.3%, CN1CCC2(CC1)C1CN(C)CC=C1C(C#N)=C(N)C2(C#N)C#N (stereo not given) 6.27%, O=C(CCC(=O)CCN1CCCCC1)CCN1CCCCC1 13.9%, CC1(C(=O)CSc2n[nH]c(-c3ccccc3Cl)n2)CCC(=O)O1 (stereo not given) 6.38%, Cc1ccc(-n2[nH]c(C)c(C=Nc3cc(C)ccn3)c2=O)cc1 2.52%, COc1cccc(/C(O)=C2\C(=O)C(=O)N(c3ccccn3)C2c2ccccc2OC)c1 (stereo not given) -8.01%, CCCNc1ncnc2c1cnn2-c1ccc(OC)cc1 -10.2%, Cc1ccc(OCC(=O)NCC(=O)n2nc(C)cc2C)cc1 -4.61%, CC/C(C)=C1\SC(N2CCN(C(C)=O)CC2)=NC1=O 2%, CCN(CC)c1nc(C)c2c(c1C#N)CC(C)(C)OC2 -7.83%, Cc1nc(NCCCO)c(C#N)c2c1COC(C)(C)C2 -14.2%, O=C(NCCN1CCOCC1)c1ccc(=O)oc1 4.3%, O=C(c1ccc(-n2cnnn2)cc1)N1CCOCC1 10.3%, CCc1nc(SCc2cccnc2)c(C#N)cc1C -8.39%, C1CNCCNCCCNCCNC1 1.85%, CCOC(=O)C1=C(N)n2c(s/c(=C\c3ccco3)c2=O)=C(C(=O)OC(C)C)C1c1ccco1 (stereo not given) 9.43%, CC(C)CCNc1nc2c(cc1C#N)COC(C)(C)C2 -23.1%, Cn1c(=O)c2c(nc(NCc3ccc4c(c3)OCO4)n2Cc2ccccc2F)n(C)c1=O -24.1%, Cc1cc(C)n(-c2c(F)c(F)c(CN3CCCCC3)c(F)c2F)n1 -3.48%, COc1ccc(C2(CN(C(C)=O)C(C)=O)CCCC2)cc1OC 4.19%, COc1ccc(CCNC2CC(C)N(C)CC2C)cc1OC (stereo not given) 2.19%, N#CC1=C(N)N2C(=C(C#N)C1c1ccccc1)Sc1ccccc12 (stereo not given) 17.5%, O=C1C2CC=C(Cl)CC2C(=O)N1CNc1ccccn1 (stereo not given) -0.589%, CCc1nc2n[nH]c(N)c2c2c1CCCC2 -12.2%, COc1ccc[nH]c1=O 14.3%, COc1ccc(C(C)=O)cc1CSCCC(=O)O 3.88%, COC(=O)c1[nH]c2cc(OC)ccc2c1NC(=O)CN1CCC(C(N)=O)CC1 -3.69%, CCOCCn1c(SC)nc2c1c(=O)[nH]c(=O)n2C 11%, CCOc1ccc(C2/C(=C(/O)c3ccc(OC)cc3)C(=O)C(=O)N2c2cc(C)on2)cc1OC (stereo not given) -11.1%, c1csc(Cc2nn3c(-c4ccncc4)nnc3s2)c1 -25%

From PubChem BioAssay (NCATS)
